# Compound activity deposited in PubChem by several laboratories.
# Most compounds without a hit are left out; they make up all but 28% or so of the library.
# CYP2C9 act: increases human cytochrome P450 2C9 activity; P11712; recombinant CYP2C9, luciferin-H conversion, luminescence; active compounds read high; factor 1 = untreated enzyme, 0 = blocked; activation factor at 5 µM; actives 1.4% (n = 96,000);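 active = activation factor of 2 or more for CYP2C9 at a 5 µM dose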;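 also: 0 = sulfaphenazole-blocked wells and 1 = vehicle-only wells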
# CYP2C19 activ: increases human CYP2C19 enzyme activity. P33261. recombinant CYP2C19, luciferin-H EGE luminescence; active compounds read high; 0 = fully inhibited enzyme, 1 = untreated enzyme. activation factor at 5 µM. 96,000 tested, under 10 active. AID 1025;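 active = activation factor of at least 2 at 5 µM in the primary screen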;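 also: 0 = wells with 2.5 mM tranylcypromine and 1 = vehicle-only wells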
# Target sequence (P33261 whole entry, looked up): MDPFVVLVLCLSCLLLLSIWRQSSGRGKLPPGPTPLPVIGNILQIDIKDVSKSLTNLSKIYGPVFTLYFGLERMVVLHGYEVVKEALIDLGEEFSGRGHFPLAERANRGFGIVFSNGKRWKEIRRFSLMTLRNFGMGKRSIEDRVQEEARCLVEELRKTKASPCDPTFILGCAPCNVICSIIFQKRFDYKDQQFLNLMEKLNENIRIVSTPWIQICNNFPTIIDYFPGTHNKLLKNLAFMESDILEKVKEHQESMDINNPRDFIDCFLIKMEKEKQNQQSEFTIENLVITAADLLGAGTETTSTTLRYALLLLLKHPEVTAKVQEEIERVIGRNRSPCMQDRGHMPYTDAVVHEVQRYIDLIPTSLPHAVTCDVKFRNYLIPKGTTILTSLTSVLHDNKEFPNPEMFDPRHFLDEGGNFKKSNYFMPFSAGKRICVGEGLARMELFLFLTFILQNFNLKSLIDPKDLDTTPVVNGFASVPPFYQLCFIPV
# PLK1 kinase inh: PLK1 (human) kinase inhibition; P53350; recombinant PLK1 kinase, TR-FRET peptide phosphorylation; inhibition, % at 10 µM; actives 0.53% (n = 97,000); AID 619;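 active = inhibition of 50% or more in the single-concentration screen; inactive = inhibition below 50%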;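 also: 0% = DMSO max control and 100% = H-89 dihydrochloride min control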
# PLK1 PBD inh: inhibitors of human Plk1 polo box domain binding; Plk1 PBD phosphopeptide binding, fluorescence polarization; inhibition, %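 (tested at about 20 µM)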; actives 0.13% (n = 97,000); AID 693; in the data active = inhibition above about 34%, passing the limit was not always enough
# CYP2C9 inh: human CYP2C9 inhibition; P11712; CYP2C9 Supersomes, luciferin-H conversion, luminescence; inhibition, % at 5 µM; actives 20% (n = 96,000);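 active = blocking of liver enzyme CYP2C9 beyond about 50% at 5 µM, limit read from the data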
# CYP2C19 inhib: inhibitors of human CYP2C19 | actives 21% (n = 96,000) | inhibition, % at 5 µM | P33261 | AID 778 | CYP2C19 Supersomes, luciferin-H EGE luminescence, 30 min;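 active = CYP2C19 inhibition above a set limit at 5 µM in the primary screen, cut at about 50% in these data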;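 also: plate controls were negative control wells for no effect and 2.5 mM tranylcypromine positive control for full effect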
# * marks the source's active call; other numbers are inactive results; · = no result shown.
SMILES,CYP2C9 act,CYP2C19 activ,PLK1 kinase inh,PLK1 PBD inh,CYP2C9 inh,CYP2C19 inhib
COc1ccc2oc(=O)c(C(=O)NCc3ccc4c(c3)OCO4)cc2c1,·,·,-9,-22,·,·
CCC(=O)NCCn1c(C)cc2ccccc21,0.9,0.7,-18,-3,5,30
CSC1=NCCN1C(=O)c1c(-c2ccccc2Cl)noc1C,0.8,0.3,-15,-18,18,71*
Cc1ccc(S(=O)(=O)N(C)CC(=O)N2CCN(c3ccccn3)CC2)cc1,1.5,0.9,-11,7,-48,11
COc1ccc(/C=C/C(=O)NC(C)C)cc1Br,1.4,0.9,-8,29,-38,12
CCN(CC)CC(=O)N1N=C(c2cccs2)CC1c1ccco1 (centres undefined),1,1,-7,4,3,4
CC(NC(=O)c1cccc(Cn2cc([N+](=O)[O-])cn2)c1)c1ccc(C(C)(C)C)cc1 (centres undefined),0.2,0.4,-12,13,81*,61*
O=S(=O)(Nc1ccc(Cc2ccncc2)cc1)c1ccc(Br)cc1,0,0,-7,31,99*,100*
COc1ccccc1C1(O)CCN(C(=O)c2cccs2)CC1,0.5,0.8,-7,7,54*,18
O=C(CCCSc1nc2ccccc2s1)NC1=NCCS1,1.5,0.2,2,19,-47,83*
Cc1ccc(NC2=Nc3ccccc3CS2)cc1,0.9,0.5,-3,-7,13,51*
CCc1ccc(OCCNC(=O)c2cccs2)cc1,0.3,0.6,-3,-2,74*,38
Cc1cc(Oc2ccc(-c3ccccc3)cc2)n2ncnc2n1,0.7,0.7,·,·,28,29
Cc1ccc(NC(=O)COc2ccc(/C=N/NC(=O)CSCc3ccccc3)cc2)cc1,0.6,1,-8,11,38,-1
CCN(CC)C(=O)CSc1nc2ccccc2c(=O)n1CC1CCCCC1,0.6,0.7,·,·,44,33
CCc1nccn1S(=O)(=O)c1cc(Br)ccc1OC,1.1,0,-5,27,-14,97*
O=C1CCCc2[nH]nc(-c3cccnc3)c21,1.1,1.1,-11,23,-6,-12
CCOc1ccccc1NS(=O)(=O)c1ccc(Br)s1,0.7,0.1,-5,-13,26,95*
Cc1cc(Cl)c(S(=O)(=O)N2CCN(c3ccc(F)cc3)CC2)cc1OCC(=O)NC1CCCCC1,0,0.2,-6,-32,96*,83*
CCN(CC)C(=O)c1cnn(-c2ccccc2)c1NC(=O)c1cccs1,·,·,-15,-9,·,·
COC(=O)c1ccccc1NC(=O)CSc1nnc(-c2ccc(C)cc2)o1,·,·,-10,-7,·,·
CCCCC(=O)Nc1ccc(C(=O)Nc2ccc3c(c2)OCO3)cc1,0.6,0.7,-8,-5,41,28
C=CCNc1ncnc2c1[nH]c1ccc(Cl)cc12,0.4,0.7,1,-14,64*,34
O=C(CN1CCN(c2ccccc2)CC1)Nc1ccc(OCc2ccccc2)cc1,0.7,0.9,-3,-23,29,7
Cc1c(C)[n+](=O)c(-c2cccs2)c(C)n1[O-],·,·,-5,-14,·,·
SMILES,CYP2C9 act,CYP2C19 activ,PLK1 kinase inh,PLK1 PBD inh,CYP2C9 inh,CYP2C19 inhib
CCCC(=O)c1cc(F)c(N2CCOCC2)cc1C,0.6,0.5,-13,-2,43,53*
COC(=O)c1cc(OC)c(OC)cc1NC(=O)CSc1nnc(-c2cccnc2)n1C,·,·,-1,-11,·,·
COc1ccc(C2N(S(=O)(=O)c3ccc(C)cc3)CCN2S(=O)(=O)c2ccc(C)cc2)cc1,0.1,0,-12,-3,90*,96*
O=C(NCN1CCc2ccccc2C1)c1cnccn1,1.2,1,-5,-8,-20,-2
COc1ccccc1/C=N/NC1=NCCCCC1,1,0.9,2,-29,2,6
N#Cc1ccccc1NC(=O)CSc1nnc(-c2ccccc2)n1-c1ccccc1,0.2,0.6,-10,-17,78*,36
O=C1c2ccccc2C(=O)N1CCCCSc1nnc2c(Cl)cc(Cl)cn12,0.8,0.5,0,22,17,49
Cc1ccc2oc(-c3cccc(NC(=O)C4CCCO4)c3)nc2c1 (centres undefined),0.8,0.9,1,-8,20,12
Cc1cc(C(F)(F)F)c(C#N)c(=O)[nH]1,·,·,-12,21,·,·
CCN1CCN(C(=O)CS(=O)(=O)Cc2nc(-c3ccc(C)cc3)oc2C)CC1,0.8,1,·,·,20,4
Cc1noc2ncc(C(=O)c3cc(F)ccc3O)cc12,0.5,0,-10,-2,50*,96*
O=S(=O)(NCc1ccccc1)c1ccc(S(=O)(=O)N(Cc2ccccn2)Cc2ccco2)cc1,0.9,0.9,-16,-6,13,6
COc1ccccc1N1CCN(S(=O)(=O)c2cc(C)sc2C)CC1,0.7,0.6,-10,9,35,42
CN1CCN(C(=O)C2CCN(S(=O)(=O)c3ccc4c(c3)oc(=O)n4C)CC2)CC1,1.2,1,·,·,-22,-1
CCOC(=O)C(=CNc1cc(C)nn1-c1ccccc1)C(=O)OCC,0.4,0.9,-17,-11,63*,14
C=CCn1c(SCCCc2ccccc2)nc2c1c(=O)[nH]c(=O)n2C,0.4,0.2,·,·,63*,76*
Cc1ccc(N(CC(=O)N2CCc3ccccc32)C2=NC(=O)CS2)cc1,0.3,0.4,-11,9,67*,56*
CN(NC(=O)c1ccc(Cl)cc1)c1cccc(Cl)n1,1.2,0.4,-4,-17,-22,56*
Cc1nn(-c2ccccc2)c(Cl)c1C(=O)OC(C)C(=O)NC(=O)NC1CCCCC1 (centres undefined),0.5,0.6,-1,-13,55*,39
COc1ccc(OC)c(NC(=O)C(CC(C)C)NC(=O)C2CCCCC2)c1 (centres undefined),1,1,·,·,-4,4
CCCCNC(=O)CS(=O)Cc1nc(-c2cccs2)oc1C (centres undefined),1.2,0.8,59*,3,-25,18
COc1ccc(CNC(=O)C2COc3ccccc3O2)c(OC)c1 (centres undefined),0.9,0.2,-2,32,5,78*
COc1cccc(NC(=O)CSc2nc3c(c(=O)n2C)SC(C)C3)c1 (centres undefined),0.2,0.1,·,·,75*,93*
COc1ccc(CCNC(=O)CCn2c(SCC#N)nc3ccccc3c2=O)cc1OC,0.4,0.6,-4,0,60*,42
